Bioassay records deposited in PubChem BioAssay by National Center for Advancing Translational Sciences (NCATS).
EPAC1 agonist: agonists of human EPAC1. O95398. EPAC1 agonist qHTS, biochemical assay; response scale: 100% = response to 6.5 mM cAMP. Potency, µM (titrated, usually from 154 µM), actives largely listed as activators. 360,000 compounds, 0.073% hits. AID 720707; note: nearly all actives have a fitted effect of over 60% in size
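Normalized to 6.5 mM cAMP, activity reflects EPAC1-catalysed release of BODIPY-GDP from Rap1B, followed kinetically over 30 min at 480 nm excitation, 540 nm emission. Reaction contained 100 nM EPAC1, 250 nM Rap1B-BODIPY-GDP, 50 uM GDP.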
USP1-UAF1 inh: inhibitors of human USP1/UAF1 deubiquitinase; AID 743255; Potency, µM (highest dose often 57.1 µM), most hits filed as inhibitors; recombinant USP1/UAF1, Ub-Rhodamine cleavage fluorescence; 390,000 compounds, 0.23% hits; O94782; note: nearly all actives have a fitted effect of over 60% in size
Target sequence (O94782 whole entry, looked up): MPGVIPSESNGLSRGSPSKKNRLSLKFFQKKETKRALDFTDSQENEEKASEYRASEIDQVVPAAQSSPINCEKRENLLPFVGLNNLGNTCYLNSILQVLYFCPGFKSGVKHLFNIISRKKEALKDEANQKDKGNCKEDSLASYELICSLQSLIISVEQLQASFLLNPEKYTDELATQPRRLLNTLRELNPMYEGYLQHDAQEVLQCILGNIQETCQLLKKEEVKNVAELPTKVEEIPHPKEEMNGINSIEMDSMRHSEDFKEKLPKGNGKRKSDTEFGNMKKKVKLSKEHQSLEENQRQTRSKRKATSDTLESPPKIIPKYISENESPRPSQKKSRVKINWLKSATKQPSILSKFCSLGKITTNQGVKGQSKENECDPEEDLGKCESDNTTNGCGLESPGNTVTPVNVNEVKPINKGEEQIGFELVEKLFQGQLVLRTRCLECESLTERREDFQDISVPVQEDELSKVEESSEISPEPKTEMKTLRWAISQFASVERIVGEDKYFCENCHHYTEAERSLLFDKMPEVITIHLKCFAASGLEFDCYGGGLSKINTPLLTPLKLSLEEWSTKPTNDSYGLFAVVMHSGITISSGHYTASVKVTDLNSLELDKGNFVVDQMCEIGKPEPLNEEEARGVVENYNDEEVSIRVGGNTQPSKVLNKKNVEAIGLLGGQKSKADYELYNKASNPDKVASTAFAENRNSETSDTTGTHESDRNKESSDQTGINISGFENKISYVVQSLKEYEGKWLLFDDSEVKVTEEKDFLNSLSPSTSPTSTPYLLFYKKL
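1 nM enzyme complex + cpd, 15 min RT; start with Ub-Rho 150nM final; kinetic fluorescence ex 480/em 540, 6 reads q60 s. Buffer 50mM HEPES pH 7.8, 0.5mM EDTA, 0.1 mg/ml BSA, 1mM TCEP, 0.01% Tween-20.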
EPAC2 agonist: EPAC2 (human) agonism; AID 720711; 360,000 compounds, 0.079% hits; Potency, µM (highest dose often 154 µM), usual class: activators; Q8WZA2; EPAC2 activation, biochemical qHTS; response scale: 100% = 6.5 mM cAMP response; note: nearly all actives have a fitted effect of over 50% in size
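Exchange assay: 100 nM EPAC2 with 250 nM Rap1B-BODIPY-GDP and 50 uM GDP. Fluorescence (ex 480/em 540 nm) read every 5 min for 30 min at room temperature. Data normalized to 6.5 mM cAMP as agonist control.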
EPAC2 antagonist: blocks human EPAC2 exchange factor. Q8WZA2. EPAC2 GEF exchange of Rap1B-BODIPY-GDP, fluorescence. Potency, µM (titrated, usually from 114 µM), actives largely listed as inhibitors. 360,000 compounds, 0.18% hits; note: nearly all actives have a fitted effect of over 45% in size
Coupling enz: coupling enzyme interference in Giardia aldolase counter-screen; coupling enzyme system counterscreen, AmpLite Red fluorescence; activity change, negative = inhibition, % at 58.2 µM, hits read low; 290,000 compounds, 0.67% hits; AID 2472; in the data active = activity change below about -30%
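Final compound at 57.5 uM, incubated 10 min at RT with coupling enzyme reagent (glyceraldehyde-3-phosphate), then 20 min with substrate and AmpLite Red detection. Fluorescence read at 525/598 nm; tests interference with the coupling assay, not aldolase inhibition.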
EPAC1 antag: EPAC1 (human) antagonism; EPAC1 GEF assay, Rap1b-BODIPY-GDP exchange fluorescence; AID 720709; 360,000 compounds, 0.14% hits; O95398; Potency, µM (highest dose often 115 µM), usual class: inhibitors; note: nearly all actives have a fitted effect of over 50% in size
Numbers stand for hits; i = inactive; ? = inconclusive; nt = no result shown; ! = not confirmed by another sample; [ ] = another dose, or the depositor's remark. Only some compounds are listed: those with a hit (about 0.87% of all), similar ones and a draw of the others. Unless noted, calls come from the whole dose curve; as a rule, active = well fitted curve in the direction sought with a large enough effect; inconclusive = small, poorly fitted or top-dose-only effect, or another doubt; inactive = no such curve, though single readings can be large; an effect the other way counts as inactive or inconclusive.

SMILES	EPAC1 agonist	USP1-UAF1 inh	EPAC2 agonist	EPAC2 antagonist	Coupling enz	EPAC1 antag
Cc1ccccc1OCCC(=O)OCC(=O)N1CCN(S(=O)(=O)c2ccc(Cl)cc2)CC1	?	i	i	i	nt	i
COc1ccc(C(=O)Oc2ccc(C(c3c(C)[nH][nH]c3=O)c3c(C)[nH][nH]c3=O)cc2OC)cc1	nt	i	nt	nt	nt	nt
Cc1ccc(N/N=C/c2c(C)c(C#N)c(=O)n(C)c2O)cc1C	i	i	i	i	-58	i
CN(C)c1ccc(N/C=C/C(=O)c2ccco2)cc1	i	?	i	i	-35.4	i
Cc1cc2ccccn2c1C(=O)c1ccccc1F	i	i	i	45µM	i	i
COc1ccc(/C=C/C(=O)NNc2cc(=O)n(C)c(=O)n2C)cc1OC	i	i	i	i	-31	i
Brc1[nH]nc2ccccc12	i	i	i	i	i	i
O=C(O)CC/C(=C\c1ccc(N2CCCC2)c([N+](=O)[O-])c1)c1nc2ccccc2s1	89µM	i	i	i	i	45µM
Cc1ccccc1NS(=O)(=O)c1cc(C(=O)NCCC2=CCCCC2)ccc1C	i	i	i	i	i	i
COc1ccc(/C=C2/SC(=S)N(NS(=O)(=O)c3ccc(C)cc3)C2=O)cc1	i	i	i	?	i	?
CCN1/C(=N\N)c2cccc3cccc1c23	i	i	i	i	-47	i
O=C1C(O)=C(O)C(=O)c2ccccc21	i	16µM	i	?	nt	?
Brc1ccc2c(c1)OCCOCCOc1cc(Br)ccc1OCCOCCOCCO2	i	i	i	i	i	i
CC(C)Cn1c2c(c(O)c(C(=O)Nc3ncccc3O)c1=O)CCCC2	i	i	i	i	-37	i
O=C(NCCCO)Nc1ccc2nc(-c3ccco3)c(-c3ccco3)nc2c1	nt	nt	nt	nt	-43	nt
Nc1ccc2nc3c(=O)n(C4CCCCC4)c(=O)[nH]c3nc2c1	?	i	i	i	i	i
CCOc1ccc(N=C2NC(=O)S/C2=C\c2ccc(N(C)C)cc2)cc1	i	28µM	?	i	i	i
O=C(O)c1ccc(C2CCCCC2)cn1	i	i	i	i	-49	i
CC(=O)Oc1cc(-c2coc3cc(OC(C)=O)c(OC(C)=O)c(OC(C)=O)c3c2=O)cc(OC(C)=O)c1OC(C)=O	nt	nt	nt	nt	-51	nt
COc1ccccc1N1CSC2=C(C#N)C(c3ccc(SC)cc3)CC(=O)N2C1 (stereo not given)	i	i	i	i	-38	?
CC(=O)c1cccc(NC(=O)CSc2nnc(-c3cccnc3)o2)c1	i	i	i	i	i	i
O=C1C=CN(Cc2ccccc2)CC1	i	i	i	i	i	i
CCc1cc[n+](-c2nc([O-])sc2C=O)cc1	i	i	i	i	-38	i
CC(=O)N1c2c(cc(Br)cc2S(=O)(=O)Nc2ccc(OC(F)(F)F)cc2)CC1C (stereo not given)	nt	i	nt	nt	nt	nt
CN(C(=S)Nc1ccccc1)c1ccccc1	i	i	i	i	i	i
SMILES	EPAC1 agonist	USP1-UAF1 inh	EPAC2 agonist	EPAC2 antagonist	Coupling enz	EPAC1 antag
CN(C(=S)Nc1ccc(Oc2ccccc2)cc1)c1ccc(O)cc1	i	i	i	i	-50.0	i
Cc1ccc(C2CC(=O)N3CN(c4ccc(Br)cc4)CSC3=C2C#N)o1 (stereo not given)	i	i	i	i	-38	i
COc1ccc(CNc2ccc3cn[nH]c3c2)c(OC)c1OC	i	?	i	i	-47	i
CCOc1cc(CNc2ccc(O)cc2)ccc1OCc1ccc(Cl)cc1Cl	i	8.9µM	i	35µM	-52	?
CCOC(=O)N1CCN(C(=O)CSc2nc(CC)nc3c2c(=O)n(C)c(=O)n3C)CC1	i	i	i	i	i	i
COc1ccc(Cl)cc1NC(=O)CN(C)C(=O)C1COc2ccccc2O1 (stereo not given)	i	i	i	i	nt	i
COc1ccc(C=NNc2ccc(S(=O)(=O)Nc3ccccc3C(=O)O)cc2[N+](=O)[O-])c(OC)c1	i	?	i	i	nt	50µM
COc1cc(/C=C2\CC/C(=C\c3cc(OC)c(O)c(OC)c3)C2=O)cc(OC)c1O	i	i	i	i	-34.0	?
O=S(=O)(c1cc(O)ccc1O)c1cccc2c(S(=O)(=O)c3cc(O)ccc3O)cccc12	i	?	i	i	nt	79µM
Oc1ccc(/C=N/Nc2cc(N3CCCC3)nc(N3CCCC3)n2)cc1	i	i	i	i	-44	i
